L3MBTL1 inh: inhibitors of human L3MBTL1; 230,000 compounds, 0.66% hits; Q9Y468; AlphaScreen L3MBTL1–H3K9me1 peptide binding; Potency, µM (highest dose often 57.1 µM), for inactives: at the top dose activity, negative = inhibition, actives largely listed as inhibitors; note: % is set by controls: 0 for no effect and ±100 for the full control effect; nearly all actives have a fitted effect of over 60% in size
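AlphaScreen assay: L3MBTL1 (50 nM final) was preincubated 30 min at room temperature with biotinylated H3(1-15)K9me1 peptide (75 nM final), then 30 min with library compounds; streptavidin donor and nickel chelate acceptor beads (10 ug/mL final) added, 30 min dark.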
JMJD2A Tudor: inhibitors of human JMJD2A Tudor domain. O75164. AlphaScreen JMJD2A-Tudor / H3K4me3 peptide binding. Potency, µM (top dose mostly 114 µM), inactives show top-dose activity change, negative = inhibition, actives largely listed as inhibitors. 390,000 compounds, 4.4% hits. AID 504339; note: % is set by controls: 0 for no effect and ±100 for the full control effect; nearly all actives have a fitted effect of over 50% in size
BAZ2B block: BAZ2B (human) inhibition; 360,000 compounds, 4.4% hits; AID 504333; Potency, µM (titrated, usually from 114 µM), for inactives: top-dose activity change, negative = inhibition, actives largely listed as inhibitors; Q9UIF8; AlphaScreen BAZ2B-H3K14Ac peptide displacement; note: % is set by controls: 0 for no effect and ±100 for the full control effect; nearly all actives have a fitted effect of over 60% in size
Target sequence (Q9UIF8 whole entry, looked up): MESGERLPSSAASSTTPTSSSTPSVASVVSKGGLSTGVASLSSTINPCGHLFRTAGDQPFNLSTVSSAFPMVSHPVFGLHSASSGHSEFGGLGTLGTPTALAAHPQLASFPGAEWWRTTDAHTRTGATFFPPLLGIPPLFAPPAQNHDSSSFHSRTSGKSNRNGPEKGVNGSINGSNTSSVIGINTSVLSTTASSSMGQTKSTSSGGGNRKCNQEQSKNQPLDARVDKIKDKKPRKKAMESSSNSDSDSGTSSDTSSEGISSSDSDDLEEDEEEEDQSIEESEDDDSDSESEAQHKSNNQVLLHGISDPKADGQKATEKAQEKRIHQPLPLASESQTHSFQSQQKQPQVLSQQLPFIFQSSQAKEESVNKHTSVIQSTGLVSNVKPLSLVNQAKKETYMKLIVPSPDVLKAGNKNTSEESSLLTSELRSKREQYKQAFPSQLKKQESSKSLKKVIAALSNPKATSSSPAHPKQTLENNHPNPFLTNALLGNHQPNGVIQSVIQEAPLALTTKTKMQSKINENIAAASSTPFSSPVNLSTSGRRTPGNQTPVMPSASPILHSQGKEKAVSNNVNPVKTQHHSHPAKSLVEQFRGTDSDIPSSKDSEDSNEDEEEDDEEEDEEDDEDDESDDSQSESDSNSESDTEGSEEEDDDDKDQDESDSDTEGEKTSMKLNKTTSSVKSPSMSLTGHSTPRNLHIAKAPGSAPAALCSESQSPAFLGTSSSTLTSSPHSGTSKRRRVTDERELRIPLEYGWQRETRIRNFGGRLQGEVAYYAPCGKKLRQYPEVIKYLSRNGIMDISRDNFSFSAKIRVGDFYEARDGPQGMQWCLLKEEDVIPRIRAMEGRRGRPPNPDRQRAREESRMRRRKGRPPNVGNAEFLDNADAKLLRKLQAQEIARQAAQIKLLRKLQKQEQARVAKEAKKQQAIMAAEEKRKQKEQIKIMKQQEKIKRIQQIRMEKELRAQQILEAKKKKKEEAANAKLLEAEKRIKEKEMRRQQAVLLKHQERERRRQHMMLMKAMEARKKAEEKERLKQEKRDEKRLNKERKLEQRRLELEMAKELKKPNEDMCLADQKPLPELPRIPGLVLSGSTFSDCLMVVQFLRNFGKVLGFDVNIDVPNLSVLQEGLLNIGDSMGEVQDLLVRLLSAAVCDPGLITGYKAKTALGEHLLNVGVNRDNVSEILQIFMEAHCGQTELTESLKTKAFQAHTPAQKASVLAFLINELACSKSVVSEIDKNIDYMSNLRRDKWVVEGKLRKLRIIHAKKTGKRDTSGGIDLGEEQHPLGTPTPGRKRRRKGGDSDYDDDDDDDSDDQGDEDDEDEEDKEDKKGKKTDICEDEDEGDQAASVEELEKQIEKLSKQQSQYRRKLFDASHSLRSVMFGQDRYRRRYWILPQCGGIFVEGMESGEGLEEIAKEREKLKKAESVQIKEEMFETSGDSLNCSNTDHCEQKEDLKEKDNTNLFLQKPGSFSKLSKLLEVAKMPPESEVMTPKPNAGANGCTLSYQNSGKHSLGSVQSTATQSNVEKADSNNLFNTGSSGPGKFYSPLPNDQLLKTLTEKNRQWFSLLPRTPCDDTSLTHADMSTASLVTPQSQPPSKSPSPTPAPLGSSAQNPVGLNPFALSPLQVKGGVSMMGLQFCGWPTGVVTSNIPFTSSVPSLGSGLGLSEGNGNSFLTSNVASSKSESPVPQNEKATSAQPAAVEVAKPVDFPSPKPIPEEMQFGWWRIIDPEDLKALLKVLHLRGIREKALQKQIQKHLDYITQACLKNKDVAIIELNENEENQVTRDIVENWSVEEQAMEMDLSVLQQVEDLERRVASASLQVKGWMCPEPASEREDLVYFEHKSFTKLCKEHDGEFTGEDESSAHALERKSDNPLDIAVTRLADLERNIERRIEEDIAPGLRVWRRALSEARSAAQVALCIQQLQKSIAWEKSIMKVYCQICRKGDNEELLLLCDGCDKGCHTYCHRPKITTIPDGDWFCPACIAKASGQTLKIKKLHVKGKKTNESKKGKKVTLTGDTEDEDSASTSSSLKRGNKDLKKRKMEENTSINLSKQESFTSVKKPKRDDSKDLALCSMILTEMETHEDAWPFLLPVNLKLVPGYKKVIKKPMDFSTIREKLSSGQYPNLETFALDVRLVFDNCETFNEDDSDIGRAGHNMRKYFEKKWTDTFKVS
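Protein-peptide AlphaScreen: BAZ2B 50 nM, b-H3K14Ac 50 nM, 1x PBS pH 7.4 + 0.01% Tween-20. Preincubation 30 min RT; cpd 30 min RT (top 110 uM); beads 20 min RT, light-protected.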
G9a inh: inhibitors of human histone lysine methyltransferase G9a | Q96KQ7 | G9a H3K9 monomethylation, AlphaScreen, 2 h | Potency, µM (top dose mostly 102 µM), for inactives: top-dose activity, negative = inhibition, usual class: inhibitors | 350,000 compounds, 8.8% hits | AID 504332; note: % is set by controls: 0 for no effect and ±100 for the full control effect; nearly all actives have a fitted effect of over 75% in size
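Compounds were preincubated with 20 nM G9a for 15 min, after which biotinylated H3K9 peptide (500 nM) and SAM (20 uM) started a 2 h room-temperature reaction. Monomethylated product was quantified by antibody-based AlphaScreen chemiluminescence.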
Sfp inh: inhibitors of Bacillus subtilis Sfp phosphopantetheinyl transferase. Q9F4F7. Biochemical Sfp PPTase activity, qHTS. Potency, µM, for inactives: largest response in the series, negative = inhibition, most hits filed as inhibitors. 310,000 compounds, 3.5% hits. AID 1490;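 note: the enzyme is Sfp with the accession as filed and its product quenches rhodamine fluorescence; 0% = enzyme reaction without inhibitor and -100% = no enzyme wells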
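Fluorescence-quenching assay: 15 nM Sfp-PPTase preincubated 15 min at room temperature with compound, then 5 uM rhodamine-CoA and 12.5 uM BHQ-2-labelled YbbR peptide added. Fluorescence (ex 525/em 598 nm) read at start and after 30 min; difference gives rate.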
HP1b chromo inh: inhibitors of HP1-beta chromodomain binding to methylated histone tails; AlphaScreen HP1-beta / biotin-H3K9me3 peptide binding; Potency, µM (doses to about 114 µM), inactives show at the highest dose activity change, negative = inhibition, usual class: inhibitors; P83916; 390,000 compounds, 0.56% hits; note: nearly all actives have a fitted effect of over 70% in size
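HP1-beta protein (50 nM final) preincubated 30 min at room temperature with biotinylated H3(1-18)K9me3 peptide (50 nM) in PBS pH 7.4, 0.01% Tween-20, then compound added for 30 min. AlphaScreen streptavidin donor/nickel chelate acceptor beads (10 ug/mL final), 30 min dark, luminescence read.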
The depositor's hits bear a star; ? = inconclusive; · = no result given; ! = a repeat was not active; [ ] = remark or other dose. The list is not random: actives were taken first. Their share in the collection is about 12%. Calls come from the whole dose curve; as a rule, active = well fitted curve in the direction sought with a large enough effect; inconclusive = small, poorly fitted or top-dose-only effect, or another doubt; inactive = no such curve, though single readings can be large; an effect the other way counts as inactive or inconclusive. Potency is the fitted concentration of half-maximal effect.

SMILES | L3MBTL1 inh | JMJD2A Tudor | BAZ2B block | G9a inh | Sfp inh | HP1b chromo inh
COc1cccc(N2C(=O)NC(=O)/C(=C/c3ccc([N+](=O)[O-])s3)C2=O)c1 | · | 22µM* | 35µM* | 11µM* | 25µM* | 35µM*
Cc1ccc(-n2c(O)c(/C=N/NC(=O)c3ccncc3)c(=O)[nH]c2=O)cc1C | -5% | 56µM* | 50µM* | ? | 13% | 51%
COc1ccc(N2C(=O)NC(=O)/C(=C\c3ccc([N+](=O)[O-])s3)C2=O)cc1 | 22µM* | 22µM* | 32µM* | 7.9µM* | 40µM* | 22µM*
O=C(O)c1ccccc1SSc1ccccc1C(=O)O | · | 2% | -4% | 28µM* | ? | 56%
O=c1[nH]c(=S)n(-c2cccc(Cl)c2)c(O)c1/C=N/N1CCOCC1 | · | -20% | -24% | ? | -13% | 46%
COc1ccc2c(c1O)-c1cc(O)cc3c1[C@@H](C2)N(C)CC3 | · | · | · | ? | -3% | ·
C(#CCN1CCOCC1)COC/C=C/c1ccccc1 | 4% | -15% | 1% | 45µM* | -1% | 2%
Cn1c(O)c(C(=Nc2ccccc2)SCc2ccccc2Cl)c(=O)n(C)c1=O | · | -22% | 50µM* | · | 40µM* | 20%
CC1(C)S[C@@H]2[C@H](N)C(=O)N2C1C(=O)O (some centres undefined) | · | · | · | 20%[5.15 µM] | 14µM* | ·
COc1ccc2c3c([nH]c2c1)C(C)=NCC3 | -6% | -4% | -33% | ? | 18% | 36%
C[C@H]1OC[C@@H](C[N+](C)(C)C)O1 | 8% | ? | -29% | 1.6µM* | 9% | 9%
O=C(O)CCn1cc(C=C2C(=O)NC(=S)NC2=O)c(-c2cc3ccccc3oc2=O)n1 | -21% | 89µM* | 50µM* | 11µM* | 10µM* | -13%
COc1cc(/C=C/[N+](=O)[O-])ccc1O | 1% | ? | 45µM* | 6.3µM* | ? | ?
CS(=O)(=O)N1CCC2(CCCN(Cc3ccncc3)C2)CC1 | · | · | · | 9%[12.7 µM] | 2% | ·
O=C(COc1ccc(Cl)cc1)N1CCN(Cc2ccccc2)CC1 | 2% | -5% | -5% | 5%[59 µM] | 3% | 21%
c1csc(CN2CC[C@@]3(CCCNC3)C2)n1 | · | · | · | 5%[12.7 µM] | -13% | ·
NC(CCP(=O)(O)O)C(=O)O (centres undefined) | · | · | · | -11%[59 µM] | 50µM* | ·
CCn1c(O)c(C(=O)CC2NCCc3ccccc32)c(=O)n(CC)c1=S (centres undefined) | -13% | -8% | ? | ? | 45µM* | 17%
Cc1c(N=Cc2c(O)n(C3CCCCC3)c(=O)[nH]c2=O)c(=O)n(-c2ccccc2)n1C | -7% | -9% | 4% | ? | -10% | 35%
COc1ccc(CN2CCN(c3ncnc4sc5c(c34)CCCC5)CC2)cc1F | · | -30% | -29% | ? | · | 5%
O=C(Oc1ccccc1)N(c1ccccc1)c1ccccc1 | 58% | -17% | 46% | · | -5% | -17%
COC(=O)[C@@H]1C[C@H](OC(C)=O)C(=O)[C@H]2[C@@]1(C)CC[C@H]1C(=O)O[C@H](c3ccoc3)C[C@]21C | · | · | · | ? | -2% | ·
Cc1cccc(C)c1N1CCN(c2c(C)cccc2C)CC1 | -3% | 3% | 9% | 40µM* | 5% | 71%
COc1cc2c(c(OC)c1OC)-c1ccc(OC)c(=O)cc1[C@H](NC(C)=O)CC2 | · | · | · | 13%[21.5 µM] | 23% | ·
Cn1c(=O)oc2cc(S(=O)(=O)N3CCC(C(=O)N4CCN(c5ccccc5)CC4)CC3)ccc21 | ? | -19% | -8% | -21% | 3% | 24%
SMILES | L3MBTL1 inh | JMJD2A Tudor | BAZ2B block | G9a inh | Sfp inh | HP1b chromo inh
CC#C[C@]1(O)CC[C@H]2C3C=C(C)C4=CC(=O)C=C[C@]4(C)[C@H]3[C@@H](O)C[C@@]21C (some centres undefined) | · | · | · | · | 2% | ·
COC(=O)C1=C(c2ccc(OC)c(OC)c2)C[C@@H]2CC[C@H]1N2C(=O)NCc1ccco1 | 3% | -1% | 5% | -2%[0.501 µM] | · | 31%
O=c1c2ccccc2[nH]c(=S)n1-c1ccc2c(c1)OCO2 | -6% | -2% | -5% | 20%[59 µM] | 20% | 44%
NC(N)=NCCC[C@H](N)C(=O)O | · | · | · | 54%[12.7 µM] | ? | ·
N#Cc1cccc(NC(=O)N2CC[C@@]3(CCCN(C(=O)Oc4ccccc4)C3)C2)c1 | · | · | · | 6%[12.7 µM] | 1% | ·
CCCc1nc2ccccc2c(=O)n1-c1cccc(OC)c1 | 3% | -3% | 5% | 25% | 6% | 24%
O=C(O)c1ccc(-n2c(O)c(/C=C3\C=Nc4ccccc43)c(=O)[nH]c2=O)cc1 | · | -12% | -16% | 45µM* | -4% | 5%
Brc1ccc2c(c1)C(OC1CN3CCC1CC3)c1ccccc1CS2 (centres undefined) | -11% | -35% | -37% | 16µM* | -14% | 6%
CN1[C@@H]2CC[C@H]1CC(OC(c1ccc(F)cc1)c1ccc(F)cc1)C2 (some centres undefined) | · | · | · | · | 1% | ·
COC(=O)N1CCN(C(=O)Cc2ccc(Cl)c(Cl)c2)C(CN2CCCC2)C1 (centres undefined) | · | · | -8% | 35µM*! | 5% | ·
CN1C(=O)C(=Cc2ccc(OCC(=O)Nc3ccccc3)cc2)C(=O)N(C)C1=O | · | -8% | -7% | · | 50µM* | 30%
O=C1NC(=O)N(CCc2ccc(F)cc2)C(=O)/C1=C/c1ccco1 | · | 40µM* | 10µM* | 10µM* | 50µM* | 35µM*
CCOC(=O)c1c(NC(=O)C(c2ccccc2)c2ccccc2)sc2c1C1CCN2CC1 | -25% | ? | ? | 50µM* | ? | 1%
COc1cccc(CNCCc2ccc(F)cc2)c1 | · | ? | 40µM* | -19% | -9% | 4%
CCCCCCN1CCN(c2ccccc2Cl)CC1 | 3% | 56µM* | 71µM* | 6% | -15% | -19%
COc1ccc(CCNC(=O)c2ccc3c(c2)N=C(C)c2cc(C)ccc2S3)cc1OC | · | ? | -31% | -50%[59 µM] | · | -4%

High-throughput results as filed in PubChem.
